Compound activity (PubChem)
Most compounds without a hit are left out; they make up all but 12% or so of the library.
ROMK primary = human ROMK K+ channel modulation, primary screen; Tet-inducible ROMK, thallium flux fluorescence; actives lie on both sides; B-score at 10 µM; 130,000 tested, 2% active;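 active = signal ratio slope over the read window, or its plate-corrected B-score, at least 3 SD from the plate mean, either direction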;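 also: B-score of the F/F0 ratio slope over 7 to 12 s after thallium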
WT yeast gro inh = growth inhibition of WT yeast, mitochondrial fusion screen; mitochondrial fusion phenotypic screen, WT strain; inhibition, % at 10 µM; 190,000 tested, 2.1% active; AID 1362; in the data active = inhibition above about 58%; tested in S. cerevisiae
Ins promoter up = MIN6 insulin promoter up-regulation. MIN6 insulin promoter-GFP reporter, high-content imaging; stronger effect = higher value. z-score at 5 µM. 190,000 tested, 0.3% active. AID 1625;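 active = z-score above 3 at 5 µM with at least 500 cells counted in the well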
KCC2 mod = KCC2 (human) Cl- transport modulation; KCC2 cells, thallium flux FluoZin-2 fluorescence; B-score of Tl+ flux slope (higher = more flux/activation; lower = inhibition) at 10 µM; 190,000 tested, 2.2% active; AID 1456;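 active = thallium flux slope and its plate-corrected score both differing from the plate sample mean at a set confidence after two filtering rounds, in either direction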;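 also: slope of fluorescence scaled to starting intensity during 10 to 20 s after thallium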
L major viab = Leishmania major promastigote growth inhibition; Leishmania major promastigotes, resazurin fluorescence viability; 200,000 tested, 9% active; inhibition, % at 10 µM; AID 1063; in the data active = inhibition above about 50%;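 also: promastigotes grown with compound for 44 hours at 28 °C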
Insulin prom inh = TRM-6 insulin promoter activity inhibition; TRM-6 cells (human fetal islet line), insulin promoter-eGFP reporter, imaging; reporter expression induced with tamoxifen; inhibition, % at 2 µM; 130,000 tested, 0.9% active;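 active = inhibition above the mean plus 3 SD, with well images judged a real hit on visual review, cut at about 60% in these data, passing the limit was not always enough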
* marks the source's active call; other numbers are inactive results; i = inactive; · = no result given.

SMILES	ROMK primary	WT yeast gro inh	Ins promoter up	KCC2 mod	L major viab	Insulin prom inh
COCCn1c(SCC(=O)Nc2ccc(S(=O)(=O)N3CCOCC3)cc2)nc2ccccc21	0.5	35	·	·	21	-15
COc1cc(CNC2CCCCCC2)cc(OC)c1O	·	34	0.52	0.12	-2	-16
Cc1c(Cc2ccccc2)c(=O)oc2c(CN(C)C)c(O)c(Cl)cc12	·	7	0.48	-1.2	-4	0
O=C(O)C1CCCN(S(=O)(=O)c2ccc(F)cc2)C1 (stereo not given)	·	17	0.06	0.048	-6	·
N#Cc1c(NC(=O)CCn2cnc3ccccc3c2=O)oc(-c2ccccc2)c1-c1ccccc1	-1.4	11	·	-0.14	5	75*
O=C(c1ccncc1)N1N=C(C2CC2)CC1(O)C(F)(F)F (stereo not given)	-1.1	-2	0.19	-0.4	-6	·
COc1cccc(N2CCN(C3CCCC(C)C3)CC2)c1 (stereo not given)	-0.6	-22	-0.01	0.39	69*	·
Cc1ccc(C)c(NC(=O)C2CC3c4ccccc4C2c2ccccc23)c1 (stereo not given)	0.0023	-7	-2	-0.34	14	-50
CC(NS(=O)(=O)c1ccc(Br)cc1)C(=O)NCc1ccco1 (stereo not given)	0.66	11	-2.5	-0.34	4	·
CCOC(=O)C1=C(O)/C(=C/c2ccc(OCC(=O)O)c(OCC)c2)SC1=Nc1ccc(C)cc1	0.55	19	·	-2.2	4	45
CCOC(=O)c1cnc(-n2nc(C)cc2C)nc1Nc1ccc(C)cc1	-0.75	46	-3.4	·	5	·
COc1cccc(CSc2nc3ccccc3cc2C=O)c1	·	13	0.74	-0.18	97*	-42
CCCN(CCC)CCCNC(=S)Nc1ccc2nc(N3CCN(CC)CC3)cc(C)c2c1	-1.6	13	-0.16	1.1	94*	·
CC1CCc2c(nc3ncnn3c2N2CCN(c3ccccc3)CC2)C1 (stereo not given)	·	12	-1.3	-1.7	52*	·
Cc1cc(Nc2ccccc2)nn1C(=O)c1ccc(Cl)cc1	-0.32	80*	-0.21	0.23	-1	13
Cc1ccc2nc(SCC(=O)Nc3cc(C(F)(F)F)ccc3N3CCOCC3)[nH]c2c1	1.5	-2	-0.88	-0.81	53*	-93
O=C(CCN1CCN(CCO)CC1)Nc1ccc(OCc2ccccc2)cc1	-0.56	-17	-0.41	·	61*	-21
O=[N+]([O-])c1ccc(Nc2nc(NC3CCCCC3)nc(N3CCCC3)n2)cc1	·	77*	0.3	0.23	98*	-13
Cc1cc(N2CCN(c3ccccc3)CC2)nc(-n2nc(C)cc2C)n1	-0.43	72*	-1.1	·	72*	-21
CCCCC(=O)Nc1ccc2oc(-c3ccncc3)nc2c1	-0.41	-5	0.03	·	4	26
Cc1ccc(-c2nc(Nc3cccc(C)c3)sc2CC(=O)O)cc1	·	23	-0.04	-4.2*	-6	·
CCOC(=O)c1c(NC(=O)C(Sc2ccccc2)c2ccccc2)sc(C(=O)N(C)C)c1C (stereo not given)	-0.17	19	-0.96	-0.34	98*	6
Cc1cccc(-c2nc(Nc3ccc(N4CCOCC4)cc3)c3ccccc3n2)c1	0.027	51	-0.65	-0.7	74*	-53
Cc1csc(NC(=O)c2cc([N+](=O)[O-])cc([N+](=O)[O-])c2)n1	0.13	14	0.43	0.32	94*	-17
COc1ccc(OCC2CCCN(Cc3nc(CC4CC4)no3)C2)cc1 (stereo not given)	-0.63	0	-0.2	0.3	-3	·
SMILES	ROMK primary	WT yeast gro inh	Ins promoter up	KCC2 mod	L major viab	Insulin prom inh
COC(=O)[C@@H]1C2CCC(C(=O)Nc3ccccc3)(CC2)[C@@H]1C(=O)OC	·	-3	-0.12	1.3	-2	·
CN(Cc1ccccc1)c1ccc(S(=O)(=O)N2CCOCC2)cn1	0.2	-9	-0.15	-0.3	-8	-5
CC(C)(C)NC(=O)COC(=O)c1ccc(Cl)nc1	-0.1	5	0.29	0.63	-6	·
N/C(=N\S(=O)(=O)c1ccccc1)c1ccc([N+](=O)[O-])cc1	0.28	5	0.16	0.31	-4	44
COCCNc1nc(-c2ccccc2)nc2ccccc12	·	1	-0.2	-0.43	84*	57
O=C(c1n[nH]c(=O)c2ccccc12)N1CCOCC1	0.12	-15	0.29	·	-4	·
CCOC(=O)N1CCN(c2nc(C(F)(F)F)nc3c(C)cc(C)cc23)CC1	-1.5	3	0.65	-0.94	36	50
COc1ccccc1N1CCN(Cc2ccc(O)c3ncccc23)CC1	-2.7	14	·	-0.01	101*	34
Fc1ccc(/C=N/Nc2nc3ccccc3[nH]2)cc1F	1.2	3	-0.94	-0.57	90*	41
